Methyltransferases – Primary Screen for Target Class Profiling of Small Molecule Inhibitors of Methyltransferases | purified enzyme, MTase-Glo SAH luminescence; hits give low values | calls only at 40 µM | actives 3.9% (n = 25,000) | AID 1745853, 2022; call rule not given here
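Each enzyme was assayed with SAM and its substrate. SAH formation detected by MTase-Glo luminescence; single-point 40 uM screen[…].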
The depositor's hits bear a star; i = inactive; + = active, no number; ! = not active in a repeat. Many of the other results were omitted from the sample, so hits are more common in it than they were. % is scaled to controls: 0 for no effect and ±100 for the full control effect.

SMILES	Methyltransferases
CC(CN(C)C)CN1c2ccccc2CCc2ccccc21 (stereo not drawn)	i
CN(Cc1ccc(C(=O)O)cc1)c1ccc(OCc2c(-c3c(Cl)cccc3Cl)noc2C2CC2)nc1C(F)(F)F	+
CC(C)OCCCn1c(=O)c2ccccc2n2c(=O)n(CC(=O)NCc3ccc(Cl)cc3)nc12	i
Cc1ccc(NC(=O)N2CCC(n3c(C)cnc3-c3cccnc3)C2)cc1C (stereo not drawn)	i
O=C1c2ccccc2-c2nc3nnnn3nc21 (tested in a mixture with another compound)	+
O=C(O)CCc1ccc(NCc2cccc3c2CCCN3CCOc2ccccc2)cc1F	+
CC(C)n1nc(CNC(=O)c2ccc(F)c(F)c2)c2ccccc21	i
CCOC(=O)c1cccc(NS(=O)(=O)c2ccc3c(c2)n(C)c(=O)n3C)c1	i
CCc1ccc(-c2cc3n(n2)CC(C)(C(=O)NC2CCCCC2)N(Cc2ccco2)C3=O)cc1 (stereo not drawn)	i
CN1CCN(CCCNC(=O)c2cc3n(n2)CC(C)(C(=O)NC2CCCCCC2)N(C)C3=O)CC1 (stereo not drawn)	i
CCC(NC(C)C)C(O)c1ccc(O)c(O)c1 (stereo not drawn)	i
COc1ccc2cc3n(c2c1)CC(C)(C(=O)NC1CCCCC1)N(Cc1ccccc1Cl)C3=O (stereo not drawn)	i
COc1cc(OC)c(NC(=O)N2CCn3cccc3C2C)cc1Cl (stereo not drawn)	i
CCCNC(=O)Cn1nc2nc(Nc3ccc(F)cc3)ccn2c1=O	i
CN1CCC2(C1)CN(Cc1ccccc1)c1ccc(C(=O)N3CCOCC3)cc12 (stereo not drawn)	i
CCOC(=O)c1cc2n(n1)CC(C)(C(=O)NC1CCCCC1)N(c1ccc(F)cc1)C2=O (stereo not drawn)	i
COc1cccc(CNC(=O)Cn2ccc3cc(S(=O)(=O)N4CCCCC4)ccc32)c1	i
COc1ccc(-c2n[nH]n3c2nc(=O)c2ccc(C(=O)NCCc4ccc(OC)c(OC)c4)cc23)cc1	i
CCCn1c(=O)c2ccc(Cl)cc2n2c(=O)n(Cc3ccccc3F)nc12	i
C/C=C(\C)C(=O)O[C@H]1[C@@H](O[C@]2(COC(=O)CC(C)C)O[C@H](COC(=O)C(C)C)[C@@H](OC(C)=O)[C@@H]2O)O[C@H](COC(C)=O)[C@@H](O)[C@@H]1O	+
COc1ccccc1N1CCN(CCN(C(=O)c2ccc(F)cc2)c2ccccn2)CC1	i
COC(=O)Cn1nc(-c2cccc(OC)c2)c2ccccc21	i
CCCCNC(=O)CCc1nnc2n(CCc3ccccc3)c(=O)c3ccccc3n12	i
Cc1c(Cl)cccc1N1C(=O)c2cc3occc3n2CC1(C)C(=O)NC1CCCCCCC1 (stereo not drawn)	i
CCOC(=O)c1cc2n(n1)CC(C)(C(=O)NCc1ccc(C)cc1)N(Cc1ccccc1Cl)C2=O (stereo not drawn)	i
SMILES	Methyltransferases
COc1ccc(CCNC(=O)CCc2nnc3n(Cc4ccccc4)c(=O)c4ccccc4n23)cc1OC	i
COC(=O)[C@@H](N)Cc1ccc(O)c(O)c1	i
O=C(O)CC1(O)C(=O)Nc2ccccc21 (stereo not drawn)	+
Cc1cccc(-c2cccc(CN3CCC(N[S+](=O)([O-])c4c(C)noc4C)CC3)c2)c1	i
c1cc(OCCCN2CCCCC2)ccc1CN1CCCCC1	+
CC12CCC(OC3OC(CO)C(O)C(OC4OC(CO)C(O)C(O)C4O)C3O)CC1=CCC1C2CCC2(C)/C(=C3/COC(=O)C3)CCC12O (stereo not drawn)	i
CC[C@@]1(O)C(=O)OCc2c1cc1n(c2=O)Cc2cc3c(CN(C)C)c(O)ccc3nc2-1	+!
NC(=O)c1cccc2[nH]c(-c3ccc([C@H]4CCCN4)cc3F)nc12	+
CN(C(=O)Cn1nc2n(C)c(=O)c3ccc(C(=O)NC4CCCC4)cc3n2c1=O)c1ccccc1	i
CN1C(=O)c2cc(C(=O)NC3CCCCCC3)nn2CC1(C)C(=O)NCc1ccc(F)cc1 (stereo not drawn)	i
N.N.N.N.N.N.N.N.N.N.N.N.N.N.O.O.[Ru+4].[Ru+5].[Ru+5]	+
CCOC(=O)COc1ccc2c(c1)C[C@@H](NC[C@H](O)c1cccc(Cl)c1)CC2	i
Nc1nc(NC2CC2)cc(-c2cccc(Cl)c2Cl)n1	+
CN(Cc1ccccc1)C(=O)c1cc2n(n1)CC(C)(C(=O)NC1CCCCCC1)N(C)C2=O (stereo not drawn)	i
O=c1cc(OCc2ccc(F)cc2)ccn1-c1ccc(OCCN2CCCC2)cc1	i
Cc1ccc(Cn2c(=O)c3ccccc3n3c(CCC(=O)NCCCOC(C)C)nnc23)cc1	i
C[C@@H]1CC[C@]2(C(=O)O)CC[C@]3(C)C(=CCC4[C@@]5(C)C[C@@H](O)[C@H](O)[C@@](C)(CO)C5CC[C@]43C)C2[C@H]1C (stereo partly drawn)	i
CCN1c2cc(C(=O)Nc3cccc(F)c3)ccc2C(=O)N2CCCC21 (stereo not drawn)	i
c1nc(NCC2CCOC2)c2cc(-c3ccc4c(c3)OCO4)ccc2n1 (stereo not drawn)	+
CC1CCN(S(=O)(=O)c2ccc3c(ccn3CC(=O)NCc3ccc(F)cc3)c2)CC1	i
CCOC(=O)c1cc2n(n1)CC(C)(C(=O)NC1CCCCCC1)N(Cc1ccc(Cl)cc1)C2=O (stereo not drawn)	i
COc1ccccc1CNc1nc2c(S(=O)(=O)c3cc(C)ccc3C)nnn2c2ccccc12	i
CN(C)c1ccc(Nc2c3ccc(NC(=O)CCN4CCCC4)cc3nc3cc(NC(=O)CCN4CCCC4)ccc23)cc1	+
CCCn1c(=O)c2ccc(C(=O)NC(C)CC)cc2n2c(=O)n(CC(=O)NCc3ccccc3)nc12 (stereo not drawn)	i
CCCn1c(=O)c2cc(F)ccc2n2c(SCc3ccc(Cl)cc3)nnc12	i
SMILES	Methyltransferases
CC(C)CCNC(=O)C1(C)Cn2c(c(-n3cccc3)c3ccccc32)C(=O)N1CCc1cccs1 (stereo not drawn)	i
COc1ccc(NC(=O)c2cc3c(s2)CN(C2CCCC2)C3)c(OC)c1	i
CC(=O)Nc1c2n(c3ccc(F)cc13)CC(C)(C(=O)NC1CCCC1)N(C1CCCCCC1)C2=O (stereo not drawn)	i
O=C(CC1CCCC1)N1C[C@@H](CO)[C@@H]2Oc3ccc(Cl)cc3[C@@H]21	i
COc1ccc(N2C(=O)c3cc4ccccc4n3CC2(C)C(=O)NCCC(C)C)c(OC)c1 (stereo not drawn)	i
Cc1cccc(NC(=O)Cn2c(=O)oc3cc(S(=O)(=O)NCc4ccccc4)ccc32)c1	i
O=C(NC1CCCC1)c1ccc2c(=O)n(Cc3ccccc3)c3nn(Cc4cccc(F)c4)c(=O)n3c2c1	i
CN(C)C(=O)Nc1cccc(-c2ccc(N(C)C)cc2)c1	i

Screens as filed in PubChem BioAssay.
